Experimental findings from PubChem BioAssay AID588511 (Johns Hopkins Ion Channel Center, 2011) are described below.

Structures are written as SMILES. The campaign covered roughly 310,000 compounds. About 3,600 (1.2%) were called active.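 How the source made its calls: active means ratio plate-corrected score three or more library SD toward inhibition, starting fluorescence score within five deviations; inactive means the rest.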 The entries come from a sample that favours actives as a whole.

Chain of Anoctamin-1 (Mus musculus) (Q8BHY3 whole entry, looked up): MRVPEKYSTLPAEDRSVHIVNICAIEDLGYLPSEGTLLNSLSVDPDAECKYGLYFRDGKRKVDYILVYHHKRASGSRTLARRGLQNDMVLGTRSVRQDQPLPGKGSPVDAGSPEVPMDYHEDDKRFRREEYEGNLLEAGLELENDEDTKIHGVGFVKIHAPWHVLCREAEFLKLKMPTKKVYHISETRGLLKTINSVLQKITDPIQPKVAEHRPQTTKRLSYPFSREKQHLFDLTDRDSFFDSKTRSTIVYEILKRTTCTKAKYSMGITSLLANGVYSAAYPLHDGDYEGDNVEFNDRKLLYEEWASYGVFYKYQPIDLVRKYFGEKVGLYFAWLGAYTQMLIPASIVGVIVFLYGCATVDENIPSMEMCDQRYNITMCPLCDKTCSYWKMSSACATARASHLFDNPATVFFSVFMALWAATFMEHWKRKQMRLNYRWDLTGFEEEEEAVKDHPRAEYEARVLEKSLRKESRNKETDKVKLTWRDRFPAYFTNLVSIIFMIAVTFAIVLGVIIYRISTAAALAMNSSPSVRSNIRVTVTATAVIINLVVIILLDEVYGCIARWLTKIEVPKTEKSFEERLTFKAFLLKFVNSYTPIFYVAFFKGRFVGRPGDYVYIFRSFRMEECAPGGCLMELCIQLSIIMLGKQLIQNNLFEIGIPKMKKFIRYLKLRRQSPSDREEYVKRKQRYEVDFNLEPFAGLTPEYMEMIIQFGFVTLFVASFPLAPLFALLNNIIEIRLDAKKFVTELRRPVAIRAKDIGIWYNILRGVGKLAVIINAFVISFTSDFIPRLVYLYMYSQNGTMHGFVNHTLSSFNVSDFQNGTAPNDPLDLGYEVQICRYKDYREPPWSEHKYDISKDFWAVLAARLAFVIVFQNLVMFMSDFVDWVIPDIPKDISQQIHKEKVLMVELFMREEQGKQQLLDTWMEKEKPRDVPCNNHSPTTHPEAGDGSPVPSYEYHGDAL

The test has as its target Anoctamin-1 (Mus musculus) (UniProt Q8BHY3). The test can be described thus: TMEM16A chloride channel inhibitors, primary screen, cell-based, HTS (AID 588511).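 On normalized B-score (activity score, 25-100; higher = stronger inhibition): score derived from kinetic fluorescence span divided by baseline fluorescence per well.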 As to conditions: HEK293 TMEM16A/YFP iodide influx fluorescence, ionomycin; at 10 µM.
As for `COCc1c(C(=O)N/N=C(\C)c2ccncc2)nnn1-c1nonc1N`, the normalized B-score (activity score, 25-100; higher = stronger inhibition) entry was “inactive”. Next, `CCCCOC(=O)CCCc1ccc([N+](=O)[O-])cc1[N+](=O)[O-]`: “inactive”; `CCCOc1ccccc1C1CC(=O)Nc2cc3c(cc21)OCO3` (stereo not given): 25 (active); `Cc1cc(C)c(S(=O)(=O)N2CCOCC2)cc1C`: “inactive”.

Regarding `O=C(c1cc(COc2ccc(F)c(F)c2)on1)N1CCOCC1`, the normalized B-score (activity score, 25-100; higher = stronger inhibition) result is “inactive”. Next, `C/C(=N\NS(=O)(=O)c1ccc(Cl)cc1)c1ccc(NC(=O)c2ccco2)cc1`: “inactive”; `COCCNS(=O)(=O)c1cc(Br)ccc1OC`: “inactive”; `O=C(NCCc1ccc2c(c1)OCCO2)c1cc2ccccc2o1`: 100 (active). As for `O=C(NC(Nc1nc2ccc([N+](=O)[O-])cc2s1)(C(F)(F)F)C(F)(F)F)c1ccccc1`, the figure is 100 (active); as for `O=C(CN1C(=O)/C(=C\c2ccc(C(F)(F)F)cc2)Sc2ccccc21)NCc1ccco1`, “inactive”. Next, `COC(=O)[C@@H]1C[C@@]2(O)[C@H](O)[C@H](O)[C@H](O)C[C@H]2N1Cc1ccc(C(C)(C)C)cc1`: “inactive”; `COc1cc(N2C(=O)CC3(CCCC3)CC2=O)cc(OC)c1OC`: “inactive”; `O=C(CCS(=O)(=O)c1ccc2c(c1)NC(=O)CS2)NCc1ccccc1Cl`: “inactive”.

For `Cc1cccc(C)c1N1C(=O)CN(Cc2ccccc2)C1=S`, the normalized B-score (activity score, 25-100; higher = stronger inhibition) entry is “inactive”.

Take `O=C(Nc1ccccc1)c1ccccc1NC(=O)C(F)(F)F`: the normalized B-score (activity score, 25-100; higher = stronger inhibition) is 100 (active). Next, `Cc1ccc(C)c(N2CCN(C(=O)CCCCCn3c(=S)[nH]c4ccc(N5CCOCC5)cc4c3=O)CC2)c1`: “inactive”; `COC(=O)C1=C(C)NC(=O)CC1c1ccccc1OC` (stereo not given): “inactive”. For the compound `Cc1nc(SCC(=O)N2CC(=O)Nc3ccccc32)c2c(C)c(C)sc2n1`, the normalized B-score (activity score, 25-100; higher = stronger inhibition) entry is “inactive”. Next, `Cn1c(CN2CCOCC2)nc2cc(NC(=O)c3ccc(Cl)cc3)ccc21`: 100 (active); `CCCOc1cccc(C(=O)NCCCNC(=O)c2cccnc2)c1`: “inactive”. On to `Cc1ccc(-c2nnc(CN3CCN(C)CC3)o2)cc1`, for which the normalized B-score (activity score, 25-100; higher = stronger inhibition) entry is “inactive”.

For the compound `COc1ccc(-c2csc(NC(=O)COC(=O)c3ccc(Br)o3)n2)cc1`, the normalized B-score (activity score, 25-100; higher = stronger inhibition) entry is “inactive”. Turning to `Cc1csc(NC(=S)Nc2cccc(Cl)c2)n1`, the normalized B-score (activity score, 25-100; higher = stronger inhibition) entry was “inactive”. Turning to `CC(=O)N(c1ccc2oc(=O)sc2c1)S(=O)(=O)c1ccc(C)cc1`, the normalized B-score (activity score, 25-100; higher = stronger inhibition) entry is “inactive”. Regarding `S=C(NCc1ccc(Cl)cc1)NC12CC3CC(CC(C3)C1)C2`, the normalized B-score (activity score, 25-100; higher = stronger inhibition) was 100 (active). In the case of `O=C(Nc1ccc(-c2ccc3nncn3n2)cc1)C1CCCCC1`, the normalized B-score (activity score, 25-100; higher = stronger inhibition) entry is “inactive”. As for `CC(Cc1cccs1)NC(=O)c1cccc(Cl)c1` (stereo not given), the entry is “inactive”.

In the case of `O=C(Nc1cccc(-c2cscn2)c1)C1CCN(Cc2ccsc2)CC1`, the normalized B-score (activity score, 25-100; higher = stronger inhibition) entry was “inactive”. As for `C=CCn1c(SCC(=O)NCc2ccccc2)nnc1-c1cc(Br)ccc1O`, the entry is “inactive”. Take `Cc1cc(C)cc(NS(=O)(=O)c2ccc(Oc3ncc(C(F)(F)F)cc3Cl)cc2)c1`: the normalized B-score (activity score, 25-100; higher = stronger inhibition) was 25 (active). Consider `Cn1cc(C(=O)c2ccc(Cl)cc2Cl)cc1C(=O)NN`, for which the normalized B-score (activity score, 25-100; higher = stronger inhibition) entry was “inactive”. As to `CCOC(=O)c1cc(NC(=O)c2ccc(Cl)cc2)c(=O)oc1-c1ccccc1`, the normalized B-score (activity score, 25-100; higher = stronger inhibition) entry is “inactive”. As for `Cc1ccc(CN(N=Nc2nonc2N)c2nonc2N)c(C)c1`, the figure is 25 (active); as for `CCc1cc2c(NC(Cc3ccccc3)C(=O)O)ncnc2s1` (stereo not given), “inactive”. As to `O=C(NC(=S)Nc1ccc(S(=O)(=O)N2CCOCC2)cc1)c1ccccc1[N+](=O)[O-]`, the normalized B-score (activity score, 25-100; higher = stronger inhibition) entry was “inactive”. With `O=C(CSc1nc(-c2ccccc2)cs1)Nc1cccc([N+](=O)[O-])c1`, the normalized B-score (activity score, 25-100; higher = stronger inhibition) was 100 (active). With `Cc1ccnc(NC(=O)C2CCN(S(=O)(=O)c3c(C)c(C)cc(C)c3C)CC2)c1`, the normalized B-score (activity score, 25-100; higher = stronger inhibition) entry was “inactive”.

As for `O=C(Nc1cccc(S(=O)(=O)N2CCCCC2)c1)c1ccc2c(c1)OCO2`, the normalized B-score (activity score, 25-100; higher = stronger inhibition) entry is “inactive”. On to `CCCCCCOC(=O)NCC(O)c1ccccc1` (stereo not given), for which the normalized B-score (activity score, 25-100; higher = stronger inhibition) result is “inactive”. As to `CC(C)/C=N/NC(=O)c1cc(Br)ccc1O`, the normalized B-score (activity score, 25-100; higher = stronger inhibition) result was “inactive”.

As to `CCC(C(=O)NCc1cccnc1)n1nc(C)c2sc3ccccc3c2c1=O` (stereo not given), the normalized B-score (activity score, 25-100; higher = stronger inhibition) result was “inactive”.

Turning to `COc1cc(C(C(=O)NC2CCCC2)N(C(=O)c2ccco2)c2ccccc2C(C)=O)cc(OC)c1OC` (stereo not given), the normalized B-score (activity score, 25-100; higher = stronger inhibition) entry was “inactive”.

In the case of `O=C(Nc1ccccc1N1CCN(C(=O)c2ccccc2)CC1)c1ccco1`, the normalized B-score (activity score, 25-100; higher = stronger inhibition) entry was “inactive”. Next, `CNC(=O)c1[nH]cnc1C(=O)N[C@@H](CC(C)C)C(=O)OCc1ccccc1`: 25 (active). Next, `O=C(/C=C/c1ccc(F)cc1)Nc1cccc(S(=O)(=O)Nc2cccc(C(F)(F)F)c2)c1`: “inactive”; `CCCCNC(=O)c1ccccc1NC(=O)c1ccccc1N(C)S(C)(=O)=O`: “inactive”; `CCc1c(C)nc(SCC(=O)NC2CCCC2)[nH]c1=O`: “inactive”. Next, `S=c1[nH]nc(NCCc2ccccc2)s1`: “inactive”; `Cc1ccc(NC(=O)C2CC2c2ccccc2)cc1` (stereo not given): “inactive”.

Consider `COc1ccc(NS(=O)(=O)c2ccc(C)c(C(=O)NNC(=O)c3csc(N4CCOCC4)n3)c2)cc1`, for which the normalized B-score (activity score, 25-100; higher = stronger inhibition) entry is “inactive”.
